NCOA3 inh = human NCOA3 inhibition; Q9Y6Q9; actives 0.17% (n = 360,000); HEK293 GAL4-SRC3 luciferase reporter, luminescence; inhibition, % at 3.6 µM;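 active means inhibition above a per-campaign cutoff, the mean of all compounds plus 3 SD, cut at about 60% in these data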;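 further: 0% = DMSO-treated cells and 100% = gossypol-treated cells at 36 µM; higher means less SRC3-driven luciferase light from the GAL4 reporter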
NR2F2 inh = inhibitors of human COUP-TFII (NR2F2); HEK293T NGFI-A luciferase reporter, luminescence; P24468; actives 0.7% (n = 370,000); AID 686940; inhibition, % at 8.6 µM;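 active means inhibition above a per-plate cutoff, mean inhibition of test wells between control levels plus 3 SD, cut at about 38% in these data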;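 further: cells cotransfected with COUP-TFII expression vector driving the NGFI-A reporter; 0% = median of COUP-TF2 test wells and 100% = reporter-only cells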
NCOA2 inhibitor = inhibits human steroid receptor coactivator 2. Q15596. HEK293 GAL4-SRC2 luciferase reporter, luminescence. inhibition, % at 9 µM. actives 0.17% (n = 370,000);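 active means inhibition above the mean inhibition of all tested compounds plus 3 SD, set per campaign, cut at about 52% in these data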;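 further: 0% = DMSO treated cells and 100% = cells given Gossypol at 36 µM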
SRC1 inh = inhibits human SRC1 coactivator. Q15788. HEK293 GAL4-SRC1 luciferase reporter, luminescence. inhibition, % at 3.6 µM. actives 0.12% (n = 360,000);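 active means inhibition above the campaign mean plus 3 SD, with each screening campaign given its own cutoff, cut at about 60% in these data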;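 further: 0% = DMSO treated cells and 100% = gossypol at 36 µM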
NR5A2 inv ag = inverse agonists of human LRH-1 (NR5A2); O00482; HEK293T StAR-luciferase reporter, LRH-1 transfected, 24 h; inhibition, % at 3.6 µM; actives 0.13% (n = 360,000); AID 602396;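 active means inhibition above the mean inhibition of all tested compounds plus 3 SD, cut at about 73% in these data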;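 further: 0% = DMSO wells and 100% = reporter-only cells lacking LRH-1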
GalR3 antag = blocks the human galanin receptor 3. O60755. HEK293 GalR3-CNG cAMP membrane potential fluorescence; galR3 body fused to GalR1 C-terminus. inhibition, % at 3 µM. actives 0.44% (n = 360,000). AID 651719;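 active means inhibition above the screen-wide average plus 3 SD, cut at about 13% in these data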;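 further: forskolin and galanin both at EC90 stimulate the cells; cAMP rise reported by CNG channel membrane potential dye signal; 0% = forskolin plus galanin with DMSO and 100% = forskolin alone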
Target sequence (O60755 1-299 limits assumed): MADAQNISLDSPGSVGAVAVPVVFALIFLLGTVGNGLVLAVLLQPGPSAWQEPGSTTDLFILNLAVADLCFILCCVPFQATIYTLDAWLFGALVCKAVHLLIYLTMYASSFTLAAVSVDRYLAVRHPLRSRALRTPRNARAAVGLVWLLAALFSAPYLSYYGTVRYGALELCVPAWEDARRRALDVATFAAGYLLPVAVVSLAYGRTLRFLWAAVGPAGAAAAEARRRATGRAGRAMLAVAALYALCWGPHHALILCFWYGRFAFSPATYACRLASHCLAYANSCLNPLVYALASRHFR
* = called active by the depositor; nt = no result given. Compounds with a hit are over-represented: about 1.1% of the library has one in this group of screens.

SMILES	NCOA3 inh	NR2F2 inh	NCOA2 inhibitor	SRC1 inh	NR5A2 inv ag	GalR3 antag
O=C(Nc1ccc(NC(=O)c2ccco2)cc1)c1ccc2c(c1)OCCO2	-3	29	61*	3	-28	3
COC1=C(C)C(=O)C2=C(C1=O)C1C3CC4=C(C(=O)C(OC)=C(C)C4=O)C(CNC(=O)C(C)=O)N3C(C#N)C(C2)N1C (stereo not drawn)	85*	52*	63*	84*	96*	-7
O=c1[nH]c(=O)n([C@H]2C[C@H](O)[C@@H](CO)O2)cc1F	67*	-32	16	66*	11	nt
CCN(CC)c1ccc(NC(=O)CCCCC(=O)Nc2ccc(N(CC)CC)cc2)cc1	32	31	57*	6	3	-4
COc1ccc2[nH]c3c(c2c1)CCNC3=O	65*	16	31	53	36	1
CCCCCCCCNC(=O)C1CSCCS(=O)(=O)N1Cc1ccc(F)cc1 (stereo not drawn)	nt	6	5	nt	nt	nt
COC(=O)Cc1nnn2c1[C@@H](C)[C@@H](c1ccccc1Br)O[C@@H](C)C2	nt	10	-8	nt	nt	-1
CN(CC(=O)Nc1ccc(F)c(F)c1)S(=O)(=O)c1cccs1	-6	-3	-3	-35	-3	0
COc1ccc(-c2nnn(CC(=O)N(Cc3ccccc3Cl)C(C(=O)NCC3CCCO3)c3ccco3)n2)cc1OC (stereo not drawn)	11	7	95*	-11	-14	9
O=C(Nc1ccc(OC(F)(F)F)cc1)Nc1c(-c2ccccc2)nc2ncccn12	nt	13	12	nt	nt	nt
C=CCn1c(SCC(=O)Nc2sccc2C(N)=O)nc2ccc(Cl)cc2c1=O	-7	12	-23	-5	4	-7
O=C(NC1CCCCC1)C(c1cccnc1)N(C(=O)CCl)c1ccc(F)cc1 (stereo not drawn)	69*	14	50	54	38	1
COc1cccc2[nH]c3c(N4CCCCC4)ncnc3c12	-26	-33	-29	-17	-1	96*
CC1=NNC(=O)/C1=C\c1cn(-c2ccccc2)nc1-c1ccc(Cl)cc1	4	16	1	2	5	21*
C#CCN1C(=O)S/C(=C/C=C/c2ccc(N(C)C)cc2)C1=O	-115	-44	-71	-115	-66	-8
C=CCN=C1NC(CCc2ccccc2)C(C(=O)OC)=C(C)N1C (stereo not drawn)	nt	-11	-30	nt	nt	-8
O=C(N/N=C/c1cc2c3c(c1O)CCCN3CCC2)c1ccccc1O	68*	-28	7	66*	63	8
Cc1cc(NS(=O)(=O)c2ccc(NC(=O)CSc3nnc(-c4ccccn4)n3Cc3ccco3)cc2)nc(C)n1	nt	15	23	nt	nt	nt
NS(=O)(=O)c1ccc(Sc2ccccn2)c([N+](=O)[O-])c1	-13	-9	2	13	17	-3
O=C(N/N=C/c1ccc(O)cc1O)c1ccc(CN2C(=O)c3cccc4cccc2c34)cc1	68*	-17	37	45	65	-2
CCCCCn1c(=O)[nH]c2cc(C(=O)NC3CCN(Cc4ccccc4)CC3)ccc2c1=O	8	16	4	8	13	-9
c1ccc(-c2nnc(SCc3nc4ccccc4[nH]3)n2Cc2ccco2)cc1	-44	17	-12	-10	34	-5
COc1ccccc1-c1nnc(Sc2nc([N+](=O)[O-])nn2C)o1	73*	12	65*	64*	75*	-4
O=C(/C=C/c1cc(Br)ccc1O)c1ccco1	8	-3	28	0	4	28*
N#CC1=C(N)SC(N)=C(C#N)C1c1cccc(O)c1	-7	7	-13	2	16	60*
Brc1ccc(N/N=C(/N=Nc2nn[nH]n2)c2ccccc2)cc1	63*	20	31	16	32	-7
Cc1cc(O)c2c(c1O)C(=O)[C@]13C(=C2O)C(=O)[C@@H]2[C@@H](O)[C@H]1[C@@H]1[C@H](O)[C@H]3C(=O)C3=C(O)c4c(O)cc(C)c(O)c4C(=O)[C@]312	75*	nt	nt	72*	96*	nt
Cc1ccc(S(=O)(=O)NC(CC(C)C)C(=O)NCC(c2ccco2)N2CCCCC2)cc1 (stereo not drawn)	72*	nt	nt	65*	38	nt

High-throughput results (PubChem)
